Measurements: PubChem BioAssay AID1159580 (chemical genetic matrix, 2015)
Hit rate of the full screen: of about 5,500 compounds, about 2,000 (36%) were called active. Roughly 18% stayed inconclusive and do not appear here. Cut-off read from the data, not from the text of the source: active = normalized growth mostly below about 0.91 (no sharp cut-off); inconclusive = no clear call, values can overlap the other calls; inactive = mostly above about 0.92. Some of the results follow.

Assay: chemical genetic growth profiling, strain panel (AID 1159580);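 note: tested at 20 µM; growth read once vehicle control cultures reached saturation at 30 °C; 1 = growth at the plate median or of vehicle wells; lower values mean less growth of the strain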
Conditions: growth OD

Measured: normalized growth

CC(=O)OC1CC(OC(C)=O)C2(C)C(CC(OC(C)=O)C3(C)C2CCC2(C)C(c4ccoc4)OC(=O)C4OC423)C1(C)C (stereo unspecified)
inactive: S. cerevisiae deletion strains, locus YAL013W, strain DEP1, stronger effect = lower value 0.995 | S. cerevisiae deletion strains, locus YBR021W, strain FUR4, stronger effect = lower value 0.986 | S. cerevisiae deletion strains, locus YBR229C, strain ROT2, stronger effect = lower value 0.984 | S. cerevisiae deletion strains, locus YCL029C, strain bik1, stronger effect = lower value 0.984 | S. cerevisiae deletion strains, locus YDL035C, strain GPR1, stronger effect = lower value 0.97 | S. cerevisiae deletion strains, locus YDL074C, strain BRE1, stronger effect = lower value 1.03 | S. cerevisiae deletion strains, locus YDL101C, strain DUN1, stronger effect = lower value 0.978 | S. cerevisiae deletion strains, locus YDL134C, strain PPH21, stronger effect = lower value 1 | S. cerevisiae deletion strains, locus YDL185W, strain tfp1, stronger effect = lower value 0.986 | S. cerevisiae deletion strains, locus YDL192W, strain arf1, stronger effect = lower value 0.99 | S. cerevisiae deletion strains, locus YDR101C, strain arx1, stronger effect = lower value 0.981 | S. cerevisiae deletion strains, locus YDR150W, strain NUM1, stronger effect = lower value 1 | S. cerevisiae deletion strains, locus YDR162C, strain NBP2, stronger effect = lower value 1.01 | S. cerevisiae deletion strains, locus YDR318W, strain mcm21, stronger effect = lower value 0.986 | S. cerevisiae deletion strains, locus YDR388W, stronger effect = lower value 0.988 | S. cerevisiae deletion strains, locus YDR502C, strain sam2, stronger effect = lower value 1 | S. cerevisiae deletion strains, locus YEL061C, strain CIN8, stronger effect = lower value 0.995 | S. cerevisiae deletion strains, locus YER110C, stronger effect = lower value 0.977 | S. cerevisiae deletion strains, locus YER155C, strain BEM2, stronger effect = lower value 0.976 | S. cerevisiae deletion strains, locus YER167W, strain BCK2, stronger effect = lower value 0.973 | S. cerevisiae deletion strains, locus YGL078C, strain dbp3, stronger effect = lower value 1 | S. cerevisiae deletion strains, locus YGL086W, strain mad1, stronger effect = lower value 0.99 | S. cerevisiae deletion strains, locus YGL248W, strain PDE1, stronger effect = lower value 1 | S. cerevisiae deletion strains, locus YGR078C, strain PAC10, stronger effect = lower value 1.04 | S. cerevisiae deletion strains, locus YGR135W, strain pre9, stronger effect = lower value 1.02 | S. cerevisiae deletion strains, locus YGR229C, strain SMI1, stronger effect = lower value 0.997 | S. cerevisiae deletion strains, locus YGR252W, strain gcn5, stronger effect = lower value 0.951 | S. cerevisiae deletion strains, locus YHR030C, strain SLT2, stronger effect = lower value 0.984 | S. cerevisiae deletion strains, locus YHR079C, strain IRE1 (second series), stronger effect = lower value 0.99 | S. cerevisiae deletion strains, locus YHR094C, strain hxt1, stronger effect = lower value 0.984 | S. cerevisiae deletion strains, locus YHR129C, strain ARP1, stronger effect = lower value 0.997 | S. cerevisiae deletion strains, locus YHR200W, strain rpn10, stronger effect = lower value 0.99 | S. cerevisiae deletion strains, locus YIL066C, strain RNR3, stronger effect = lower value 0.986 | S. cerevisiae deletion strains, locus YIL073C, strain SPO22, stronger effect = lower value 0.954 | S. cerevisiae deletion strains, locus YIL125W, strain kgd1, stronger effect = lower value 0.983 | S. cerevisiae deletion strains, locus YIR030C, strain dcg1, stronger effect = lower value 0.984 | S. cerevisiae deletion strains, locus YJL095W, strain BCK1, stronger effect = lower value 1.03 | S. cerevisiae deletion strains, locus YJL134W, strain LCB3, stronger effect = lower value 0.984 | S. cerevisiae deletion strains, locus YJL168C, strain set2, stronger effect = lower value 0.986 | S. cerevisiae deletion strains, locus YJL187C, strain SWE1 (second series), stronger effect = lower value 1.01 | S. cerevisiae deletion strains, locus YJR043C, strain POL32, stronger effect = lower value 0.98 | S. cerevisiae deletion strains, locus YJR075W, strain HOC1, stronger effect = lower value 1.01 | S. cerevisiae deletion strains, locus YKL009W, strain mrt4, stronger effect = lower value 0.971 | S. cerevisiae deletion strains, locus YKL068W, stronger effect = lower value 1 | S. cerevisiae deletion strains, locus YKL085W, strain MDH1 (second series), stronger effect = lower value 0.992 | S. cerevisiae deletion strains, locus YKL085W, strain MDH1, stronger effect = lower value 0.992 | S. cerevisiae deletion strains, locus YKL190W, strain CNB1, stronger effect = lower value 1 | S. cerevisiae deletion strains, locus YKR001C, strain vps1, stronger effect = lower value 1.01 | S. cerevisiae deletion strains, locus YLR039C, strain RIC1, stronger effect = lower value 0.929 | S. cerevisiae deletion strains, locus YLR058C, strain SHM2, stronger effect = lower value 0.984 | S. cerevisiae deletion strains, locus YLR102C, strain apc9, stronger effect = lower value 0.979 | S. cerevisiae deletion strains, locus YLR262C, strain YPT6, stronger effect = lower value 0.975 | S. cerevisiae deletion strains, locus YLR268W, strain sec22, stronger effect = lower value 1 | S. cerevisiae deletion strains, locus YLR330W, strain CHS5, stronger effect = lower value 0.989 | S. cerevisiae deletion strains, locus YLR342W, strain FKS1 (second series), stronger effect = lower value 0.941 | S. cerevisiae deletion strains, locus YLR371W, strain rom2, stronger effect = lower value 0.977 | S. cerevisiae deletion strains, locus YLR418C, strain cdc73, stronger effect = lower value 0.988 | S. cerevisiae deletion strains, locus YML016C, strain PPZ1, stronger effect = lower value 0.993 | S. cerevisiae deletion strains, locus YML032C, strain rad52, stronger effect = lower value 0.976 | S. cerevisiae deletion strains, locus YML124C, strain tub3, stronger effect = lower value 0.996 | S. cerevisiae deletion strains, locus YMR078C, strain ctf18, stronger effect = lower value 0.97 | S. cerevisiae deletion strains, locus YMR223W, strain ubp8, stronger effect = lower value 0.981 | S. cerevisiae deletion strains, locus YMR263W, strain SAP30, stronger effect = lower value 1.03 | S. cerevisiae deletion strains, locus YMR307W, strain GAS1, stronger effect = lower value 0.909 | S. cerevisiae deletion strains, locus YNL067W, strain RPL9B, stronger effect = lower value 1.03 | S. cerevisiae deletion strains, locus YNL128W, strain TEP1, stronger effect = lower value 0.995 | S. cerevisiae deletion strains, locus YNL153C, strain GIM3, stronger effect = lower value 1.04 | S. cerevisiae deletion strains, locus YNL233W, strain BNI4, stronger effect = lower value 0.999 | S. cerevisiae deletion strains, locus YNL250W, strain rad50, stronger effect = lower value 0.974 | S. cerevisiae deletion strains, locus YNL271C, strain bni1, stronger effect = lower value 0.988 | S. cerevisiae deletion strains, locus YNL298W, strain CLA4, stronger effect = lower value 0.985 | S. cerevisiae deletion strains, locus YNL307C, strain MCK1, stronger effect = lower value 0.965 | S. cerevisiae deletion strains, locus YNL322C, strain KRE1, stronger effect = lower value 0.986 | S. cerevisiae deletion strains, locus YNR052C, strain pop2, stronger effect = lower value 0.987 | S. cerevisiae deletion strains, locus YOL006C, strain TOP1, stronger effect = lower value 0.977 | S. cerevisiae deletion strains, locus YOL012C, strain htz1 1.14 | S. cerevisiae deletion strains, locus YOL147C, strain pex11, stronger effect = lower value 0.996 | S. cerevisiae deletion strains, locus YOR061W, strain CKA2, stronger effect = lower value 0.994 | S. cerevisiae deletion strains, locus YOR069W, strain VPS5, stronger effect = lower value 0.963 | S. cerevisiae deletion strains, locus YOR136W, strain idh2, stronger effect = lower value 0.981 | S. cerevisiae deletion strains, locus YOR144C, strain elg1, stronger effect = lower value 0.998 | S. cerevisiae deletion strains, locus YOR184W, strain ser1, stronger effect = lower value 0.959 | S. cerevisiae deletion strains, locus YOR316C, strain cot1, stronger effect = lower value 0.987 | S. cerevisiae deletion strains, locus YPL055C, strain LGE1, stronger effect = lower value 1.04 | S. cerevisiae deletion strains, locus YPL241C, strain CIN2, stronger effect = lower value 0.994 | S. cerevisiae deletion strains, locus YPR119W, strain clb2, stronger effect = lower value 0.992 | S. cerevisiae deletion strains, locus YPR141C, strain kar3, stronger effect = lower value 0.985 | S. cerevisiae deletion strains, locus YPR163C, strain tif3, stronger effect = lower value 0.992 | S. cerevisiae deletion strains, locus YPR167C, strain met16, stronger effect = lower value 0.992 | S. cerevisiae deletion strains, strain wtn01, stronger effect = lower value 0.996 | S. cerevisiae strains, strain wild type, stronger effect = lower value 0.983
